Assay results: the supplement of paper PMC11732987, “Enantioselective OTUD7B fragment discovery through chemoproteomics screening and high-throughput optimisation” (Communications Chemistry, 2025)

Experiments:
Assay in all cases: log2 ratio of Biotin-Ahx-Ub-VS probe labelling (fragment/DMSO); higher = less target engagement (more negative = stronger competition), active = hit call of the paper (q ≤ 0.05, log2 ratio ≤ -1)
Details in all cases: compound concentration: 200 uM; treatment time: 3 h
USP9X = USP9X (UniProt Q93008)
Summary of the method: (§1)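 HEK293T lysate (495 µg per sample, in Tris/CHAPS/IGEPAL buffer with protease inhibitors) was exposed in triplicate for 3 h to fragment at 200 µM or to vehicle, then to Biotin-Ahx-Ub-VS at 0.5 µM final for 1 h. Labelled DUBs were enriched on NeutrAvidin, digested with LysC and trypsin, and analysed by diaPASEF LC-MS/MS. Spectronaut label-free quantities were normalised to the global median, and values are average log2 ratios of fragment over vehicle from an unpaired t-test. Only proteins with ≥2 unique peptides were used.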

UniProt O00487 = molecular target: UniProt O00487
Summary of the method: as §1

UniProt O00507 = molecular target: UniProt O00507
Summary of the method: as §1

UniProt P51784 = molecular target: UniProt P51784
Summary of the method: as §1

UniProt Q5T2D3 = molecular target: T1, UniProt Q5T2D3
T1 sequence (whole entry): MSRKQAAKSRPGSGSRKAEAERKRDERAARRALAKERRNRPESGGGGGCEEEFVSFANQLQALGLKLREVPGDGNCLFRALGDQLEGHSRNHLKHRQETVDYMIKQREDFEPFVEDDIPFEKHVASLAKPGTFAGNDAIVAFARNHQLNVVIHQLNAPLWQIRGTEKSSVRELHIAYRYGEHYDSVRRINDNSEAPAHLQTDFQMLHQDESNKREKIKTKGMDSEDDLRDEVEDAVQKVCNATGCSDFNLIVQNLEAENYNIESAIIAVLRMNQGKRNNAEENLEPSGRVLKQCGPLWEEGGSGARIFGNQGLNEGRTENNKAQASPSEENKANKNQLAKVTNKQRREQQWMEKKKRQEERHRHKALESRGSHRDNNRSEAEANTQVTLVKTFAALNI
Summary of the method: as §1

UniProt Q8TE49 = molecular target: T2, UniProt Q8TE49
T2 sequence (whole entry): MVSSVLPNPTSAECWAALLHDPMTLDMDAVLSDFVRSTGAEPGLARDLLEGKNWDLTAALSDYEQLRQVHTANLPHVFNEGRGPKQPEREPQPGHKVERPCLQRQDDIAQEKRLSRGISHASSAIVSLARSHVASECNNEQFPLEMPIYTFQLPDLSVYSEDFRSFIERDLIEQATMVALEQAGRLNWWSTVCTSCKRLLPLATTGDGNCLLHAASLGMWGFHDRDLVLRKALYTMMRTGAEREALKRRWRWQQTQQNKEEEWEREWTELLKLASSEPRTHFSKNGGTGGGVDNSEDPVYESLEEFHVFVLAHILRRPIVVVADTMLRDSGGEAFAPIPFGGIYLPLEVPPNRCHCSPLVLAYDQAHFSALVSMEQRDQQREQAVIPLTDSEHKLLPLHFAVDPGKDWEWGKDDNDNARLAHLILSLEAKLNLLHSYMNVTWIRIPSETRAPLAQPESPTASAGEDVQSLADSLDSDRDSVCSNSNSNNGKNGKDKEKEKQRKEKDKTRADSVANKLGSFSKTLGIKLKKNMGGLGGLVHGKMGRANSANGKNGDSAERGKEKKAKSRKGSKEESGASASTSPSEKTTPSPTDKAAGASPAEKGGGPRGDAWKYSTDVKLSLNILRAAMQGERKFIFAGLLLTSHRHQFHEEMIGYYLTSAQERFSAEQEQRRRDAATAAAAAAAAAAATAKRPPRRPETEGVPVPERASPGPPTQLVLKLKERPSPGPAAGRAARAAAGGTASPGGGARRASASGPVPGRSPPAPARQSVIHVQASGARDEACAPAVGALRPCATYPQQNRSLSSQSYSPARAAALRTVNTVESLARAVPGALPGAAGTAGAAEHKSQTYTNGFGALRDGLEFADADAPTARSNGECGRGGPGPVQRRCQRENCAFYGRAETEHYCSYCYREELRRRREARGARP
Summary of the method: as §1

UniProt Q9P2H5 = molecular target: T3, UniProt Q9P2H5
T3 sequence (whole entry): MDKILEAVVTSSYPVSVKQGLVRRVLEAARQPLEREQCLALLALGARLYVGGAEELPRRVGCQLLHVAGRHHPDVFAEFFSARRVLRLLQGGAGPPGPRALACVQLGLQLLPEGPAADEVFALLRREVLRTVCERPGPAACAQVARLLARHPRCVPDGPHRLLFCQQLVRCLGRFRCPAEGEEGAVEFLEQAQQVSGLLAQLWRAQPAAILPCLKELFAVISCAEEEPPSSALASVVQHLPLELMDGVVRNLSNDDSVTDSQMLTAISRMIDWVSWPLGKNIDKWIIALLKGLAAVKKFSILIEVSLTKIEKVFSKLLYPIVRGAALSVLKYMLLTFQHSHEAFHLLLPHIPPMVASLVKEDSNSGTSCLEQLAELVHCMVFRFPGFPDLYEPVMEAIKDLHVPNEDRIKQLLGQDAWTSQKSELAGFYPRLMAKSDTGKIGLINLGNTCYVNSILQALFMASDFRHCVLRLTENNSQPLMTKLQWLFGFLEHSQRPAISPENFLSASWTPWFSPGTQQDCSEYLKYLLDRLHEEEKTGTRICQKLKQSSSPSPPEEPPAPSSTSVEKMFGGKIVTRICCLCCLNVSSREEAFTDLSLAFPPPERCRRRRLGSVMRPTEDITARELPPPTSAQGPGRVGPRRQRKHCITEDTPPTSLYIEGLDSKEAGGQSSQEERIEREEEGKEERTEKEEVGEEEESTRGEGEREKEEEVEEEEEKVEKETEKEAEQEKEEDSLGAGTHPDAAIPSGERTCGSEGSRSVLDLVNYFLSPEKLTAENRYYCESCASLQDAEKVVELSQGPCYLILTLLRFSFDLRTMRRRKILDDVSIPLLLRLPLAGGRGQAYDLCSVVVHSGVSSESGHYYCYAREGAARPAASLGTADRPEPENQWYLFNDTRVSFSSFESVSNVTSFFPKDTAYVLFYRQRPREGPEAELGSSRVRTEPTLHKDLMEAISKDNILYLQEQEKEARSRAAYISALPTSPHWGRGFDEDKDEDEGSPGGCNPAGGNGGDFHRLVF
Summary of the method: as §1

UniProt Q9UGI0 = molecular target: T4, UniProt Q9UGI0
T4 sequence (whole entry): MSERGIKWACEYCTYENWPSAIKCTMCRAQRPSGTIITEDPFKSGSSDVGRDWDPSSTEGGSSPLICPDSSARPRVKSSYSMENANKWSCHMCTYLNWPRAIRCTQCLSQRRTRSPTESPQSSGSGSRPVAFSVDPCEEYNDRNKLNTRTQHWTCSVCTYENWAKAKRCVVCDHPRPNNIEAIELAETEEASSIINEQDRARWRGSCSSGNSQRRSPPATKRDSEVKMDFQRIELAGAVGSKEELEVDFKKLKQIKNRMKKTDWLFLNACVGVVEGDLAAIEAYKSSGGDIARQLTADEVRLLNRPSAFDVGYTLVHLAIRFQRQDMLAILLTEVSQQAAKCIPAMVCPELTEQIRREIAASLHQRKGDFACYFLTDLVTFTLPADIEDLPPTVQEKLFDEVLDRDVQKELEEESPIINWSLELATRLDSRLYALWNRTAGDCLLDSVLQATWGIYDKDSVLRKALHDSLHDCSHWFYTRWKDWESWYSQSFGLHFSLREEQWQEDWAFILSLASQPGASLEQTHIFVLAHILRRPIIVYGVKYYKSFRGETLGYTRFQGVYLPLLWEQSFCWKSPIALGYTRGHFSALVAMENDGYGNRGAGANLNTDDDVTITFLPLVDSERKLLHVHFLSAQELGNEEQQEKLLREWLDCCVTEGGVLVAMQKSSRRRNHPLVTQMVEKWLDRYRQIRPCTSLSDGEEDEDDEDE
Summary of the method: as §1

YOD1 = molecular target: T5, YOD1 (UniProt Q5VVQ6)
T5 sequence (whole entry): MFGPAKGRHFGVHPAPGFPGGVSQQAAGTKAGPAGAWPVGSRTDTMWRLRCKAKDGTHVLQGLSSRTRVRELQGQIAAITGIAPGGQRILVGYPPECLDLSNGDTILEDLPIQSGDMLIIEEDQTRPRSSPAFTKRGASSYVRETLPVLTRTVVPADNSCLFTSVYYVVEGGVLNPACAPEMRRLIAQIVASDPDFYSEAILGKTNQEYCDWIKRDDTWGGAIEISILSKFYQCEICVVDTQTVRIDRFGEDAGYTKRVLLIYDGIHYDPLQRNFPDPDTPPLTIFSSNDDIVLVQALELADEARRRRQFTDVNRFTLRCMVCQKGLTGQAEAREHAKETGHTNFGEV
Summary of the method: as §1

Measured: log2 ratio of Biotin-Ahx-Ub-VS probe labelling

Chain of UniProt O00507 (O00507 whole entry): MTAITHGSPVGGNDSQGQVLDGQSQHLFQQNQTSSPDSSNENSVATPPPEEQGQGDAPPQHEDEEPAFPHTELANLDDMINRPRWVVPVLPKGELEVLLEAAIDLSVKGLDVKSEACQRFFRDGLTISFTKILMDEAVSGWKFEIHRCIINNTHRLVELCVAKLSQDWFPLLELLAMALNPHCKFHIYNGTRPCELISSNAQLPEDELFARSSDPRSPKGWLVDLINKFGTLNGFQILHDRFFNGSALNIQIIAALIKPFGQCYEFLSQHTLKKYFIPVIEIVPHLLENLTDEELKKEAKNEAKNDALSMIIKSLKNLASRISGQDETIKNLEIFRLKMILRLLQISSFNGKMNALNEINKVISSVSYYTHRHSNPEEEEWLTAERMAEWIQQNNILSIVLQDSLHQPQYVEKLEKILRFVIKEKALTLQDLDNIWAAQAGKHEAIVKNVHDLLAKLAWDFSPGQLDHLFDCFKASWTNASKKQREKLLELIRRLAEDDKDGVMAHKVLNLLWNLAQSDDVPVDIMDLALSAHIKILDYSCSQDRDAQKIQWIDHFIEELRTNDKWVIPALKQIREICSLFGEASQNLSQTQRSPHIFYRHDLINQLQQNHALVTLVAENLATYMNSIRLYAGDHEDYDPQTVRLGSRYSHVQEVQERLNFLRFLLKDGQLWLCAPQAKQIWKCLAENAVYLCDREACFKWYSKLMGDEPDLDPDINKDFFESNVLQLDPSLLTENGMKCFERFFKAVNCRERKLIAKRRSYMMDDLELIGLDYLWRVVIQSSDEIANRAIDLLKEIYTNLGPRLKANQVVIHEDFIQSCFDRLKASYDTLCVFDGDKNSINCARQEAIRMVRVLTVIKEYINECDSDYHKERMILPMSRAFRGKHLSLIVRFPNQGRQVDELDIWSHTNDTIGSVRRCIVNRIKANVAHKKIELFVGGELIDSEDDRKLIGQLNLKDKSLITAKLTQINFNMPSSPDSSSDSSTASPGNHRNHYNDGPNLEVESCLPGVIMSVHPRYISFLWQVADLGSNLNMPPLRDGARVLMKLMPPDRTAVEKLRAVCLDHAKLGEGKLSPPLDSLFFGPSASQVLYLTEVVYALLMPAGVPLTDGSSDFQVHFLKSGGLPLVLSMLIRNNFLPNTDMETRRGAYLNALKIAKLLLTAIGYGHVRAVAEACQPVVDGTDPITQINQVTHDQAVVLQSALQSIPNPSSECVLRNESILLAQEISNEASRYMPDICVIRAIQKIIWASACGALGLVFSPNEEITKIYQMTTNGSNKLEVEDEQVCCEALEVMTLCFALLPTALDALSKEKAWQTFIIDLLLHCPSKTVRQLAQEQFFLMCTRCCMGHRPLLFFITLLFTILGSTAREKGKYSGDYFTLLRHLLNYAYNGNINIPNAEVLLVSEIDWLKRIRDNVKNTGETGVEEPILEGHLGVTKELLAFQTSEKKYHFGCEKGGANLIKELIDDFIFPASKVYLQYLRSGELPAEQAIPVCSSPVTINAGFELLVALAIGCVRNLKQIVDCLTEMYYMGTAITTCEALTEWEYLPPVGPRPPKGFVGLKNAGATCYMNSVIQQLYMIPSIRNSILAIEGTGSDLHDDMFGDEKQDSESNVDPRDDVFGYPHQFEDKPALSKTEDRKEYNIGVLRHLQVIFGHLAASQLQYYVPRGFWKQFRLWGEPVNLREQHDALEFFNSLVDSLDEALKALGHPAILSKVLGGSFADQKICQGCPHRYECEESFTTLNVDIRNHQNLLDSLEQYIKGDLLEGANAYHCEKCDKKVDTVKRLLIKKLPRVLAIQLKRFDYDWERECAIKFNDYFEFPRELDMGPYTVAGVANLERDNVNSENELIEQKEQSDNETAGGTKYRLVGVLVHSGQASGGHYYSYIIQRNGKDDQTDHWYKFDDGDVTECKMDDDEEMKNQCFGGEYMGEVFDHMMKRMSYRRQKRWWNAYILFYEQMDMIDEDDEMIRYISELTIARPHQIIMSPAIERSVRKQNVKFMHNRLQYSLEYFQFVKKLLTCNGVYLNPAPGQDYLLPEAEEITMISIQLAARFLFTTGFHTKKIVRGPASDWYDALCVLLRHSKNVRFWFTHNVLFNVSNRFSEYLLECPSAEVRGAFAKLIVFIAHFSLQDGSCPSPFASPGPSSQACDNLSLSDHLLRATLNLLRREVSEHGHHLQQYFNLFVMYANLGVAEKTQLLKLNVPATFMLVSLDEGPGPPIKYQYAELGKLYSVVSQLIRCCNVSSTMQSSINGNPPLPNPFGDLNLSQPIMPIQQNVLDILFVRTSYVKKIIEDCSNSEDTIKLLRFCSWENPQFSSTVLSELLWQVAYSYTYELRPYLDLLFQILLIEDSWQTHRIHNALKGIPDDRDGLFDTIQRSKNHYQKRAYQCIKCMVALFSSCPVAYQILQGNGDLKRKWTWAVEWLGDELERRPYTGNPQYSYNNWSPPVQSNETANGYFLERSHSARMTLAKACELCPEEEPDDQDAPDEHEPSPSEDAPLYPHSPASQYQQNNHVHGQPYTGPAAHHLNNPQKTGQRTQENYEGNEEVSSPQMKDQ
Chain of UniProt O00487 (O00487 whole entry): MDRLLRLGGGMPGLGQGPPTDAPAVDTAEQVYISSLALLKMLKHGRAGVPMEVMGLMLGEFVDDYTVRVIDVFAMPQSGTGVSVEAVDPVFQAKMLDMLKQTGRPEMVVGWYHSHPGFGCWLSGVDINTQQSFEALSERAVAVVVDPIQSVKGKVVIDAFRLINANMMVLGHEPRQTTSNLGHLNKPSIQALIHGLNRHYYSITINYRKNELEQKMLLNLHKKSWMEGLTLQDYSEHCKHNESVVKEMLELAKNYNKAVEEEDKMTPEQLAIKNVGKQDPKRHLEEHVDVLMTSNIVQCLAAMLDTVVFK
Chain of UniProt P51784 (P51784 whole entry): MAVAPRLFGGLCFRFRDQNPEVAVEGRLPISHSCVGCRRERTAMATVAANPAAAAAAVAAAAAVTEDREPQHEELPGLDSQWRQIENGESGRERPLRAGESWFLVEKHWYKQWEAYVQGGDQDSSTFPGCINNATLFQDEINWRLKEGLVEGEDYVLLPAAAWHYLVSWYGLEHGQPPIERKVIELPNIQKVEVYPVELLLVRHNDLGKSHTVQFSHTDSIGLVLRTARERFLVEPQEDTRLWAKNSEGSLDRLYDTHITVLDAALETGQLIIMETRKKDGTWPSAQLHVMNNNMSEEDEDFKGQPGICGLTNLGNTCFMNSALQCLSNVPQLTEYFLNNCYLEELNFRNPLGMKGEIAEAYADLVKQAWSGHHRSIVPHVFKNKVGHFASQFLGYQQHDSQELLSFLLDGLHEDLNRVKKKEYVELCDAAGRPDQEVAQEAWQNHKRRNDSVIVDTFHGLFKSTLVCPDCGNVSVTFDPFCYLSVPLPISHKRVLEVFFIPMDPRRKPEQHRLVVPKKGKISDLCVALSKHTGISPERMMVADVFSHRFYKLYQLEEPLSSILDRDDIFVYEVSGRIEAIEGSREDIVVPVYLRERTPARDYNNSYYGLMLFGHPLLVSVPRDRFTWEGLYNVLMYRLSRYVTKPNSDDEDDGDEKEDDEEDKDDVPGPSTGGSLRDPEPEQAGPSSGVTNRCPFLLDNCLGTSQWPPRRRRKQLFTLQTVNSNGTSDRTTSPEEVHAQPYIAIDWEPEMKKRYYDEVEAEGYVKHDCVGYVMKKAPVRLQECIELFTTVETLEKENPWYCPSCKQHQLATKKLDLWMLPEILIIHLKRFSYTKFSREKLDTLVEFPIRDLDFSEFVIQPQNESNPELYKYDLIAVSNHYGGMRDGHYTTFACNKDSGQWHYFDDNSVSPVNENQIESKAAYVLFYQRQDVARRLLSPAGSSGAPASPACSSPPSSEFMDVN

CCN(C(=O)CCl)C1CCCCC1
inactive: USP9X -0.0791 | UniProt O00487 0.0502 | UniProt O00507 0.476 | UniProt P51784 0.0309 | UniProt Q5T2D3 -0.00741 | UniProt Q8TE49 -0.32 | UniProt Q9P2H5 -0.0524 | UniProt Q9UGI0 0.069 | YOD1 0.333
